The source of these data is PubChem BioAssay (Tox21).

Inconclusive results are not listed. Activity calls are given as the source filed them. Unless noted, the call rests on the fitted dose curve; in most records, active means well fitted curve in the direction sought with a large enough effect in the repeat runs; inconclusive means weak or mixed curves; inactive means no such curve, though single readings can be large; an effect the other way counts as inactive or inconclusive.

Assay [1] is described as follows: qHTS assay to identify small molecule agonists of the vitamin D receptor (VDR) signaling pathway - cell viability counter screen (AID 743224). Further: nearly all actives have a fitted effect of over 50% in size. Further: potency means the concentration at half of the fitted maximal effect. Summed up:
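Plated VDR-bla cells (4 h, 37C) received compound, incubated 16 h, then LiveBLAzer substrate 2 h RT; CellTiter-Glo added afterwards, luminescence read at 30 min.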
(In general: In qHTS, concentration-response curves come from the screen itself.)

Assay [2] is described as follows: qHTS assay to identify small molecule antagonists of the vitamin D receptor (VDR) signaling pathway - cell viability counter screen (AID 743225). Further: nearly all actives have a fitted effect of over 50% in size. In outline:
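Same-well multiplex: following 16 h treatment of HEK 293T cells carrying a UAS-driven beta-lactamase reporter with compound and agonist (3 nM final), and a 2 h FRET substrate step, CellTiter-Glo was added and luminescence read after 30 min.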

Assay [3] is described as follows: qHTS assay to identify small molecule agonists of the endoplasmic reticulum stress response signaling pathway (AID 1159516; active means well fitted activation curve with a large enough effect in the signal ratio in the repeat runs, not every such curve was filed as active; the % refers to the signal ratio). In outline: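 An ESRE-bla HeLa cell assay: compounds were pin-transferred from DMSO onto overnight-plated cells and left 5 hr at 37 C. Substrate was then loaded for 2 hr at room temperature before reading fluorescence at 460 nm and 530 nm.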

The nature of assay [4]: qHTS assay to identify small molecule antagonists of the retinoid-related orphan receptor gamma (ROR-gamma) signaling pathway - cell viability counter screen (AID 1159520). Further: nearly all actives have a fitted effect of over 50% in size. Further: potency means the concentration at half of the fitted maximal effect. In outline: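 Tet-on ROR gamma CHO cells were given compounds for 2 hr, then doxycycline hyclate at 1 uM final, and incubated 16 hr at 37 C. Viability was measured as ATP content by CellTiter-Glo luminescence.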

Assay [5] has as its target Nuclear receptor ROR-gamma (Homo sapiens) (UniProt P51449). In words: qHTS assay to identify small molecule antagonists of the retinoid-related orphan receptor gamma (ROR-gamma) signaling pathway (AID 1159521; further: top concentration of the series differs between compounds; nearly all actives have a fitted effect of over 50% in size). Summed up: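 Inducible-expression reporter assay: doxycycline (1 uM final) switched on RORγ in CHO cells bearing a ROR response element-luciferase construct, with test compounds present from 2 h beforehand. Decreased luminescence after 16 h defined antagonist activity.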

Assay [6] in a line: qHTS assay to identify small molecule agonists of the AP-1 signaling pathway - cell viability counter screen (AID 1159525; calls by dose curve; further: nearly all actives have a fitted effect of over 55% in size; further: potency means the concentration at half of the fitted maximal effect). Summed up: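 AP-1-bla ME-180 cells in Opti-MEM with 0.5% dialyzed FBS, compound exposure 5 h at 37 C in 15-point titration. Viability read in the same wells as ATP content by CellTiter-Glo luminescence, normalised to tetra-n-octylammonium bromide and DMSO controls.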

Assay [7] can be described thus: qHTS assay to identify small molecule agonists of the AP-1 signaling pathway (AID 1159526; calls by dose curve).
Assay [8] deals with Retinoic acid receptor RXR-alpha (Homo sapiens) (UniProt P19793). In words: qHTS assay to identify small molecule agonists of the RXR signaling pathway (AID 1159527; calls by dose curve; further: nearly all actives have a fitted effect of over 35% in size). Summed up:
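Compounds in DMSO were added to RXR-alpha-UAS-bla HEK 293T cells kept in 2% charcoal-stripped serum, and incubated 16 hr at 37 C with 5% CO2. Reporter signal came from a 2 hr B/G FRET substrate step.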

Assay [9] in a line: qHTS assay to identify small molecule agonists of the RXR signaling pathway - cell viability counter screen (AID 1159529). Further: nearly all actives have a fitted effect of over 50% in size. Further: potency means the concentration at half of the fitted maximal effect. In outline:
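Counter screen: CellTiter-Glo luminescence. Cells: RXR-alpha-UAS-bla HEK 293T. Medium: 2% charcoal-stripped FBS. Treatment: 16 h, 37 C. Reagent incubation: 30 min, RT.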

Assay [10] can be described thus: qHTS assay to identify small molecule antagonists of the retinoid acid receptor (RAR) signaling pathway - cell viability counter screen (AID 1159551). Further: nearly all actives have a fitted effect of over 35% in size. Summed up: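 Retinol-stimulated (1 uM final) C3RL4 cells, compound 6 h, 37 C; readout CellTiter-Glo luminescence (ATP) after 30 min RT incubation.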
Assay [11] in a line: qHTS assay to identify small molecule antagonists of the retinoic acid receptor (RAR) signaling pathway (AID 1159552; further: nearly all actives have a fitted effect of over 50% in size). In outline:
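Antagonism of retinol-induced RARE reporter activity was measured in C3RL4 cells. Exposure to compounds and 1 uM final retinol lasted 6 hr at 37 C, with luminescence as endpoint.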

Assay [12] is described as follows: qHTS assay to identify small molecule agonists of the retinoic acid receptor (RAR) signaling pathway (AID 1159553). Summed up: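 Reporter readout comes from luciferase under RARE control in C3RL4 cells; compound exposure lasts 6 hr at 37 C in 5% CO2, and luminescence is recorded following a 30 min room-temperature incubation with reagent.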
Assay [13] is described as follows: qHTS assay to identify small molecule antagonists of the estrogen related receptor (ERR) signaling pathway from Tox21 library - cell viability counter screen (AID 1224834). Further: nearly all actives have a fitted effect of over 30% in size. Summed up:
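After 17.5 h of compound exposure at 37 C, ERR cells are incubated with CellTiter-Fluor for 30 min and fluorescence intensity serves as the viability measure.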

Assay [14] in a line: qHTS assay to identify small molecule agonists of the endoplasmic reticulum stress response signaling pathway - cell viability counter screen (AID 1159517; calls by dose curve; further: nearly all actives have a fitted effect of over 50% in size; further: potency means the concentration at half of the fitted maximal effect). In outline: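 Counter-screen wells were identical to the reporter wells. Cells were plated at 1,500 per well and dosed for 5 hr, then read for luminescence 30 min after CellTiter-Glo addition.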
The nature of assay [15]: qHTS assay to identify small molecule antagonists of the estrogen related receptor (ERR) signaling pathway - cell viability counter screen (AID 1224818). Further: series mostly up to about 46 µM. Summed up:
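After a 6 h pre-incubation, ERR cells were dosed by pin tool with compounds, positive/negative controls or DMSO alone. Following 17.5 h at 37 C and 30 min with CellTiter-Fluor, fluorescence was recorded.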

The nature of assay [16]: qHTS assay to identify small molecule antagonists of the estrogen related receptor signaling pathway with the pleiotropic PPARgamma coactivator (PGC) cell viability counter screen (AID 1224822; further: series mostly up to about 46 µM). Summed up:
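PGC/ERR cells were plated at 2,000 per well and allowed 6 h to settle before compound addition. Following 17.5 h at 37 C, CellTiter-Fluor reagent was added and fluorescence was read 30 min later.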

Chain of Retinoic acid receptor RXR-alpha (Homo sapiens) (P19793 whole entry, looked up): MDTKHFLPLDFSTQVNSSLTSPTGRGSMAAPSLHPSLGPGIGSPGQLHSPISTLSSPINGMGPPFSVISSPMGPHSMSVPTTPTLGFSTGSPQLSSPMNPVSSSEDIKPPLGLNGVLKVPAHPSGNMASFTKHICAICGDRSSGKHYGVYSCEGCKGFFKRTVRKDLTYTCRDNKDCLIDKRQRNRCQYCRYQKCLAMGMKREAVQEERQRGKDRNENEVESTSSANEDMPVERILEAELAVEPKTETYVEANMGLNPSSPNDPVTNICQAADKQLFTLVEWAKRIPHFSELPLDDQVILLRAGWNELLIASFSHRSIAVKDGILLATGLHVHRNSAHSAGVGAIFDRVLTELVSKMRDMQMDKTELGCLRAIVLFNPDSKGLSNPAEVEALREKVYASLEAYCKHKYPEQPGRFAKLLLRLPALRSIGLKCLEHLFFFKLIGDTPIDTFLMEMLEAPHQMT

Take `C[Si](C)(C)Cl`: the Potency result in assay [1], in assay [2], in assay [3], in assay [4], in assay [5] and in assay [6] was “inactive” each time. The Potency result in assay [7], in assay [8], in [9], in assay [10], in [11] and in [12] was “inactive” throughout. In addition, the Potency entry in [13] is “inactive”.

As to `CCN(CC)CCOC(=O)C1(C2CCCCC2)CCCCC1`, the Potency entry in assay [1], in [3] and in assay [14] was “inactive” throughout. The Potency in assay [9] is 12 µM (active).

As to `O=C(O)c1cccc(Cl)n1`, the Potency in [1] is 24.5 µM (active). In addition, the Potency entry in [3], in [14], in [4], in assay [6], in assay [7] and in assay [9] was “inactive” each time. The Potency entry in [10], in assay [11] and in [13] was “inactive” throughout.

On to `C=CC(=C)CCC=C(C)C`, for which, in [1], the Potency is 54.9 µM (active). Besides, the Potency entry in assay [2], in assay [3], in assay [14], in assay [4], in assay [6] and in assay [10] was “inactive” throughout. Also, the Potency result in [13] was “inactive”.

As for `CCCCOc1ccc(C(=O)CCN2CCCCC2)cc1`, the Potency entry in [2], in [3], in [14], in [7], in assay [10] and in [13] was “inactive” each time. Besides, in assay [4], the Potency is 26.6 µM (active).

Take `CCOC(=O)COc1ccc(C)cc1`: the Potency result in assay [1], in assay [2], in assay [3], in assay [4], in assay [5] and in assay [6] was “inactive” each time. Besides, the Potency entry in assay [7], in assay [8], in assay [9], in assay [10], in [11] and in assay [13] was “inactive” each time.

`Cc1c(C(=O)O)cccc1[N+](=O)[O-]`: the Potency entry in assay [2], in assay [3], in assay [14], in assay [4], in [6] and in [10] was “inactive” each time. The Potency result in assay [11] and in [13] was “inactive” throughout.

As to `CCCCCCCC/C=C\CCCCCCCC(=O)N(C)CC(=O)O`, the Potency in [1] is 49 µM (active); in [14], 54.9 µM (active); in [6], 30.9 µM (active). Further, the Potency result in assay [3] and in assay [5] was “inactive” throughout.

For `NC(=O)C(=O)N/N=C/c1ccc([N+](=O)[O-])o1`, the Potency result in assay [1], in assay [3], in assay [14], in assay [5], in assay [9] and in assay [10] was “inactive” throughout.

As for `NC(=O)c1ccccc1N`, the Potency entry in assay [1], in [3], in assay [14], in assay [5], in [7] and in [8] was “inactive” in each case. The Potency entry in assay [9], in [10], in assay [11], in assay [12] and in assay [13] was “inactive” each time.

As for `CC(CN(C)C)CN1c2ccccc2CCc2ccccc21` (configuration not stated), the Potency entry in [2], in assay [3], in assay [14], in assay [4], in assay [10] and in [15] was “inactive” each time. Moreover, the Potency entry in assay [16] was “inactive”. The Potency in [9] was 9.52 µM (active).
